test: E. coli acrAB mutant growth effects, primary screen, E. coli filamentation inducers, strain DRC39, OD650, 24 h (AID 1178); settings: higher = more signal, called active from +8 up or from −8 down;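 note: growth measured as culture turbidity by optical density at 650 nm; test concentration not given here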

z-score, inactive:
CC(C)CNC(=O)[C@@H]1c2ccccc2C(=O)N(Cc2cc(F)cc(C(F)(F)F)c2)[C@H]1c1ccc(CO)cc1 1.84, CCN(CC)c1ccc(N2CC=CC34O[C@@H]5/C=C\CCC(C)OC(=O)C5[C@H]3C(=O)N(CCO)[C@@H]4C2=O)cc1 (stereo partly specified) -0.736, COc1ccccc1CN1C(=O)c2ccccc2[C@@H](C(=O)NC(C)C)[C@@H]1c1ccc(CO)cc1 0.686, [N-]=[N+]=NCc1ccccc1[C@H]1OC(c2ccc(OCCCO)cc2)=N[C@@]1(CCS(=O)(=O)c1ccccc1)C(N)=O 0.0575, C=CCOC(=O)[C@@H]1[C@H]2C(=O)O[C@H](c3ccccc3)[C@H](c3ccccc3)N2[C@H](c2ccc(OCCOC(=O)[C@H]3C[C@H]4C(=O)N[C@@H](CCCC[N+](C)(C)C)C(=O)N4[C@H]3c3ccc(O)cc3)cc2)[C@@]12C(=O)Nc1ccc(I)cc12 -0.877, C=C(CCCC)/C(=C/C[C@@H](OC(C)=O)c1ccc(CO)o1)c1cc(C(=O)OC)ccc1OC -0.122, CC(C)C(O)C1C=CC2C(=O)N(C)C(=O)C2N1N(c1ccccc1)c1ccccc1 (stereo unspecified) -0.841, C=CCNC(=O)[C@@H]1[C@H]2C(=O)O[C@H](c3ccccc3)[C@H](c3ccccc3)N2[C@H](c2ccc(OCCO)cc2)[C@@]12C(=O)N(C(=O)OCCOC)c1ccc(C#CC3=CCCCC3)cc12 -0.713, COCCOC(=O)N1C(=O)[C@@]2(c3cc(C#Cc4ccc(OC)cc4)ccc31)[C@H](C(=O)N1CCCCCCC1)[C@H]1C(=O)O[C@H](c3ccccc3)[C@H](c3ccccc3)N1[C@@H]2c1ccc(O)cc1 -0.919, COC(=O)Cn1c(C(=O)N2CCCC2)cc2c1C[C@H]1CN(C(=O)c3ccccc3)[C@@](Cc3ccc(F)cc3)(C(=O)OC)[C@@H]21 -0.132, NCCCCCNC(=O)[C@@H]1C[C@@H]2C(=O)N[C@@H](CCCCN)C(=O)N2[C@@H]1c1cccc(OCCO)c1 0.928, Cc1ccc(S[C@]2(C(=O)NC(C)C)CC(=O)N(Cc3ccccc3C(F)(F)F)[C@@H]2c2ccc(CO)cc2I)cc1 0.221, COCCOC(=O)N1C(=O)[C@@]2(c3cc(C#CC4(O)CCCCCC4)ccc31)[C@H](C(N)=O)[C@H]1C(=O)O[C@H](c3ccccc3)[C@H](c3ccccc3)N1[C@@H]2c1ccccc1OCCO -0.735, C=CC[C@H](OC(=O)Nc1ccc(OC)cc1)c1ccc(O)c2ccccc12 0.852, COCC(=C=CC[C@H](O)c1cccc(OCCO)c1)C[C@H](O)c1ccccn1 1.38, C=CC[C@@]1(C(=O)N2CCCCC2)N=C(c2ccc(OCCCO)cc2)O[C@@H]1c1ccccc1 -0.212, COCCCNC(=O)[C@@H]1c2ccccc2C(=O)N(Cc2ccccc2C(F)(F)F)[C@H]1c1ccc(CO)cc1 0.414, COc1ccc([Si](C)(C)[C@H]2[C@H](CCO)O[C@@]3(C(=O)N(Cc4cccc(N5CCCCC5=O)c4)c4ccccc43)[C@@H]2C)cc1 1.83, O=C1C[C@@](C(=O)NCC(F)(F)F)(c2ccc([N+](=O)[O-])cc2)[C@@H](c2ccc(CO)cc2)N1C1CCCCC1 0.659, COC(=O)[C@@]1(Cc2ccc(OC)cc2)[C@H]2c3cc(C(=O)N(C)C)n(CCc4c[nH]c5ccc(O)cc45)c3C[C@H]2CN1C(=O)c1ccccc1 -0.135, CC(C)c1ccc(NN2C(C(O)c3ccco3)C=CC3C(=O)N(c4ccccc4)C(=O)C32)cc1 (stereo unspecified) -0.609, COC(=O)[C@@]1(Cc2ccc(OC)cc2)[C@H]2c3cc(C(=O)N(C)C)n(Cc4nc5ccccc5[nH]4)c3C[C@H]2CN1C(=O)c1ccccc1 -0.614, CN1C(=O)[C@@]2(CCS(=O)(=O)c3ccccc3)N=C(c3ccc(OCCCO)cc3)O[C@H]2c2ccccc21 0.606, O=C1O[C@@H](c2ccccc2)[C@@H](c2ccccc2)N2[C@@H](c3ccc(O)cc3)[C@]3(C(=O)Nc4ccccc43)[C@@H](C(=O)Nc3nc4ccccc4s3)[C@H]12 -0.0021, CC(C)NC(=O)[C@@]1(C)c2ccccc2C(=O)N(C(C)C)[C@H]1c1ccc(CO)cc1 0.0378, COC(=O)[C@@]1(Cc2ccccc2)[C@H]2c3cc(C(=O)N4CCCC4)[nH]c3C[C@H]2CN1C(=O)c1ccccc1 -0.79
